The campaign covered roughly 200,000 compounds. About 80 (0.04%) were called active. This excerpt belongs to a sample that is enriched for actives. A number with no mark means an inactive call.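 How the source made its calls: active means activation above the mean across all tested compounds plus 3 SD, cutoff set per campaign (cut at about 5.5% in these data); inactive means the rest.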
Experiment: Hsp70 promoter-driven reporter induction – cell-based, HeLa, Hsp70 promoter luciferase, luminescence, 10 µM, primary screen (AID 1203);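 further: 100% = MG132 at 30 µM as the positive control and 0% = DMSO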
Conditions: at 10 µM, stronger effect = higher value, scaled: vehicle 0, proteasome-inhibitor control 100%

| Compound | activation |
| --- | --- |
| COc1ccc(CC(NC(C)=O)C(=O)NC2CCN(C(=O)c3ccc(OC)c(OC)c3)CC2)cc1OC (centres undefined) | -0.19% |
| Cc1ccc(-c2ccc(/C=N/NC(=O)CN3CCOCC3)o2)cc1[N+](=O)[O-] | -0.19% |
| COc1ccc(C2CC(c3cccs3)=NN2C(=O)CSc2nnc(N)s2)cc1OC (centres undefined) | -0.12% |
| CC1CC(C)(C)NC(=S)N1CCC(=O)N1CCN(Cc2ccccc2)CC1 (centres undefined) | -0.64% |
| Cc1cccc(NC(=O)Cn2c(=O)n(Cc3ccccc3)c(=O)c3c(C)c(C)sc32)c1 | -0.2% |
| COc1ccc(-c2nc(N)sc2C2(O)C(=O)Nc3c(Br)cc(F)cc32)cc1OC (centres undefined) | -0.09% |
| Cc1ccc(N(Cc2cc3ccccc3[nH]c2=O)C(=O)c2cccs2)cc1 | -0.18% |
| CCOC(=O)CSc1ccccn1 | 2.15% |
| CCOCCCNC(=O)C(NC(=O)c1ccccc1O)c1ccccc1 (centres undefined) | -0.12% |
| O=C(Nc1nc(-c2cccnc2)cs1)c1ccccc1F | 0.2% |
| COc1ccc(CS(=O)/C(Cl)=C(/Cl)C(=O)Nc2ccc(OC)nc2)cc1 (centres undefined) | 20% (active) |
| NS(=O)(=O)c1cccnc1Nc1cccc(Cl)c1 | 0.75% |
| COc1ccc(NC(=O)/C(Cl)=C(/Cl)S(=O)Cc2ccc(C)cc2)cn1 (centres undefined) | 24.9% (active) |
| CCN1CCN(C(=O)CN(C)S(=O)(=O)c2ccc3ccccc3c2)CC1 | -0.21% |
| CCOC(=O)NN1C(=O)c2ccccc2NC1c1cccc(O)c1 (centres undefined) | -0.06% |
| O=C(CN1CCCCC1)Nc1ccccc1Cl | -0.18% |
| O=C(O)c1n[nH]nc1-c1ccccc1 | -0.44% |
| Cn1c(=O)cc(OCC(=O)N2CCN(c3ccccc3F)CC2)c2ccccc21 | 0.82% |
| COCCn1c(C)cc(C(=O)CSc2nc3ccccc3c(=O)n2C(C)COC)c1C (centres undefined) | 8.58% (active) |
| COc1ccc(NC(=S)Nc2ccccc2Cl)cn1 | -0.12% |
| N#C/C(=C/c1ccc(N2CCOCC2)o1)C(=O)N1CCOCC1 | -0.09% |
| CCCNCc1cc(OCC)c(OCC(=O)Nc2ccccc2)cc1Br | -0.15% |
| COc1ccc2c(c1)CCC/C2=N\OC(=O)c1ccccc1F | 0.09% |
| COc1cccc(CNC(=O)CCC2CCCN(C(=O)c3ccoc3C)C2)c1 (centres undefined) | -0.21% |
| O=C(COc1ccc(Cl)cc1[N+](=O)[O-])N1CCCCC1 | 0.04% |
| CCC(C)(C(=O)Nc1ccccc1C)N(C(=O)CNC(C)=O)c1ccc(C)cc1 (centres undefined) | -0.25% |
| COc1ccc(NC(=O)CSc2nnc(-c3ccccc3F)n2C2CC2)cc1S(N)(=O)=O | -0.2% |
| CC(=O)c1ccc(NC(=S)N(Cc2ccccc2)C(C)C2CC2)cc1 (centres undefined) | -0.19% |
| O=C(Cc1cc(=O)[nH][nH]1)N/N=C/c1ccccc1[N+](=O)[O-] | -0.41% |

Reference: PubChem BioAssay AID1203 (The Scripps Research Institute Molecular Screening Center, 2008)
